Records with an inconclusive call do not appear. Entries that show only a call come without a potency. Activity calls are given as the source filed them. Calls come from the whole dose curve; as a rule, active = well fitted cell-killing curve with a large enough effect in the repeat runs; inconclusive = weak or mixed curves, or effect the other way; inactive = no such curve, though single readings can be large or run the other way.
test: qHTS assay to identify small molecule antagonists of the vitamin D receptor (VDR) signaling pathway - cell viability counter screen (AID 743225); conditions: VDR-bla HEK293T viability, CellTiter-Glo luminescence, 16 h; series mostly up to 61 µM; note: nearly all actives have a fitted effect of over 50% in size
Procedure, shortened: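 Compounds were pinned onto VDR-bla HEK 293T cells together with 1-alpha,25-dihydroxyvitamin D3 at 3 nM final. After 16 h at 37C and 5% CO2 plus the reporter readout, cell viability was measured by CellTiter-Glo luminescence (30 min, room temperature).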

Structure (SMILES)	Potency
O=C(CCCl)NCc1ccccc1	inactive
O=C(O[C@@H](C(=O)O)[C@@H](OC(=O)c1ccccc1)C(=O)O)c1ccccc1	inactive
Nc1cccc(S(=O)(=O)O)c1	inactive
CCOC(=O)c1ccccc1O	inactive
CC1(C)S[C@@H]2[C@H](NC(=O)C(C(=O)O)c3ccccc3)C(=O)N2[C@H]1C(=O)O (some centres undefined)	inactive
Cc1cc(NS(=O)(=O)c2ccc(N)cc2)nc(C)n1	inactive
Cc1ccc(C)c(N)c1	inactive
Cc1cc(S(=O)(=O)O)c(N)cc1Cl	inactive
CC(C)(C)C1CCCCC1=O (centres undefined)	inactive
CCCC(CCC)(C(=O)OCC)C(=O)OCC	inactive
CC(CNC1CCCCC1)OC(=O)c1ccccc1 (centres undefined)	inactive
CCOc1ccc(OCC)c(Cl)c1	inactive
O=C(O)[C@@H]1CSCN1	inactive
Cc1ncc(CO)c(CN)c1O	inactive
O=S(=O)(O)C(F)(F)F	inactive
CN1CCN(c2c(F)cc3c(=O)c(C(=O)O)cn(CCF)c3c2F)CC1	inactive
O=C(O)c1cccc(Cl)c1Cl	inactive
Cc1ccc([N+](=O)[O-])cc1Cl	inactive
NCCCN1CCN(CCCN)CC1	inactive
FC(F)(F)c1ccccc1	inactive
COC(=O)N[C@H](C(=O)N[C@@H](Cc1ccccc1)[C@@H](O)CN(Cc1ccc(-c2ccccn2)cc1)NC(=O)[C@@H](NC(=O)OC)C(C)(C)C)C(C)(C)C	inactive
OCCN1CCN(CCO)CC1	inactive
O=CCCc1ccccc1	inactive
CCN[C@H]1CN(CCCOC)S(=O)(=O)c2sc(S(N)(=O)=O)cc21	inactive
